According to PubChem BioAssay:
Calls of active or inactive are those of the source.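 The calls were made as follows: active = compounds killing one labelled cell type while sparing the other, by normalised counts and ratio limits, not self-fluorescent; inactive = the rest.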

Assay: EMT-state selective cytotoxicity in co-culture – imaging, PC-3E GFP, TEM4-18 mCherry, primary screen (AID 1345086);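 also: cells exposed to compound for 72 h before imaging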;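 as to red/green cell ratio (normalised): normalised mesenchymal count divided by normalised epithelial count so high means epithelial killing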
Conditions: PC-3E GFP / TEM4-18 mCherry co-culture, imaging cell counts, at 1 µM; for red/green cell ratio (normalised): actives lie on both sides, counts scaled to control wells, 1 = unselective
[1] = measured here: epithelial PC-3E GFP cell survival
[2] = measured here: mesenchymal TEM4-18 mCherry cell survival

Structure (SMILES)	red/green cell ratio (normalised)	normalised cell number [1]	normalised cell number [2]
C[C@H](O)[C@@H]1N[C@H]2N(C1=O)c1ccccc1C21CC2C(=O)NC1c1nc3ccccc3c(=O)n12 (stereo not given in full)	1.08 (inactive)	0.88	0.95
CCC[C@@H]1Cc2cc3c(-c4c(O)cc(O)c5c(O)c6c(cc45)C[C@@H](CCC)OC6=O)c(O)cc(O)c3c(O)c2C(=O)O1	0.85 (inactive)	1.2	1.02
C[C@H]1[C@H](OC(=O)CCC(=O)O)O[C@@H]2O[C@]3(C)CC[C@H]4[C@H](C)CC[C@@H]1[C@@]24OO3	0.81 (inactive)	0.68	0.55
Cc1ccc(S(=O)(=O)O[C@H]2CCOC2=O)cc1	0.92 (inactive)	1.16	1.06
CC(C)CC1OC23SCC(c4ccccc4)N2C(=O)C1C(C)(C)S3 (stereo not given)	0.9 (inactive)	1.15	1.03
COc1c(N2CC[C@@H](CN)C2)c(F)cc2c(=S)c(C(=O)O)cn(C3CC3)c12	1.12 (inactive)	1.08	1.2
COC(=O)CNC(=O)c1ccc([C@H](O)c2ccccc2)cn1	0.87 (inactive)	1	0.87
COC(=O)/C(=C1\OC(=O)C(c2ccccc2)=C1O)c1ccccc1	1.05 (inactive)	1.05	1.11
C[C@@H]1C[C@H](O)[C@@H](O)CO1	0.94 (inactive)	1.12	1.05
CC(C)[C@H]1COC(=S)N1C(C)CC(=O)N1CCOC1=O (stereo not given in full)	1.02 (inactive)	1.09	1.11
Cc1ccc(S(=O)(=O)O[C@@H]2CCOC2=O)cc1	0.71 (inactive)	1.41	1.01
CO[C@H]1CC(O[C@@H]2/C(C)=C/C[C@@H]3C[C@@H](C[C@]4(CC[C@H](C)[C@@H](C5CCCCC5)O4)O3)OC(=O)[C@@H]3C=C(C)/C(=N/O)C4OC/C(=C\C=C\[C@@H]2C)[C@]43O)O[C@@H](C)C1O (stereo not given in full)	1.11 (inactive)	1.23	1.36
O=C1CCC[C@@H](N2C(=S)OC[C@H]2c2ccccc2)C1	0.91 (inactive)	1.1	1.01
O=C(O)CNC(=O)c1ccc([C@H](O)c2ccccc2)cn1	0.86 (inactive)	1.15	0.99
O=C1CC[C@]23/C=C/C(=O)NCCCCNCCCNC(=O)/C=C/c4ccc(c2c4)O[C@@H]3C1	0.81 (inactive)	1.1	0.89
COC(=O)c1c[nH]c2c(OC)c(F)c(F)cc2c1=O	1.14 (inactive)	1.06	1.21
CC(=O)O[C@@H]1C[C@@]2(C)C(CC[C@@H]2C(C)=O)C2CCC3=CC(=O)CC[C@]3(C)C21 (stereo not given in full)	1.08 (inactive)	0.87	0.94
CCCCCCCCCCCCCc1ccco1	1.13 (inactive)	0.74	0.83
COc1cc(/C=C/C(=O)O)cc(OC)c1O	1.1 (inactive)	1.09	1.2
NC(=O)NCCCC(N)C(=O)O (stereo not given)	1.05 (inactive)	1.03	1.08

Structure (SMILES)	red/green cell ratio (normalised)	normalised cell number [1]	normalised cell number [2]
C=C[C@](C)(O)CC[C@@H]1[C@@]2(C)CCCC(C)(C)[C@@H]2CC[C@]1(C)O	1.05 (inactive)	1.16	1.21
CC(C)(c1ccc(O)cc1)c1ccc(O)cc1	0.93 (inactive)	1.17	1.09
CC12CCC3C(CC3(C)C)C3(C1)OC(=O)CC(C(=O)O)C3CC2 (stereo not given)	0.86 (inactive)	1.03	0.88
CC(C)CCCC(C)C1CCC2C3CC[C@H]4CC(=O)CC[C@]4(C)C3CC[C@]12C (stereo not given in full)	0.94 (inactive)	1.04	0.97
CO[C@H]1/C=C/C[C@@H](C)OC(=O)c2c(O)cc(O)cc2CC(=O)CCC1	1.01 (inactive)	0.98	0.98
C#C[C@]1(O)CCC2C3CCC4=CC(=O)CC[C@@H]4C3CCC21CC (stereo not given in full)	1.14 (inactive)	1.07	1.21
CC(C)CCCC(C)C1CCC2C3CC[C@H]4C[C@@H](O)CC[C@]4(C)C3CC[C@]12C (stereo not given in full)	1.05 (inactive)	1.04	1.1
C[C@@H]1C[C@H](O)/C=C/[C@H](O)[C@@H](O)CC(=O)O1	0.87 (inactive)	1.16	1.02
Cc1cc2c(CO)cc(O)cc2o1	1 (inactive)	0.92	0.92
COC(=O)c1cn(C2CC2)c2c(OC)c(F)c(F)c(N)c2c1=O	1.1 (inactive)	0.97	1.07
COc1c(N2CC[C@@H](CN)C2)c(F)cc2c(=O)c(C(=O)O)cn(CCc3ccccc3)c12	1.14 (inactive)	0.87	1
C=C1[C@@H](C)C2[C@H](Cc3c[nH]c4ccccc34)NC(=O)[C@]23C(=O)/C=C/C(=O)[C@H](O)/C(C)=C/[C@@H](C)C/C=C/[C@H]3[C@@H]1O (stereo not given in full)	0.87 (inactive)	1.25	1.09
c1ccc(OCC2CCNC2)cc1 (stereo not given)	0.83 (inactive)	1.17	0.97
CC1(C)C(=O)C=C[C@@]2(C)C1C=C[C@]1(C)C2CC[C@@]2(C)[C@H](c3ccoc3)OC(=O)[C@H]3O[C@]321 (stereo not given in full)	1.3 (inactive)	0.56	0.73
OC[C@H]1O[C@@](CO)(O[C@@H]2O[C@H](CO)[C@@H](O)[C@H](O)[C@H]2O)[C@@H](O[C@@H]2O[C@H](CO)[C@@H](O)[C@H](O)[C@H]2O)[C@@H]1O	0.9 (inactive)	1.13	1.01
COC1=CC[C@@]2(C)[C@@](O)(CC[C@H]3Cc4c([nH]c5ccccc45)[C@@]32C)[C@@]12CC(=O)[C@](O)(C(C)(C)OC(C)=O)O2	0.97 (inactive)	1.15	1.11
C=C(C)[C@@H]1CC[C@]2(C)CC[C@]3(C)[C@@H](CCC4[C@@]5(C)CC[C@H](O)C(C)(C)C5CC[C@]43C)C12 (stereo not given in full)	1.12 (inactive)	0.95	1.07
COC(=O)C[C@H]1C(C)(C)C(=O)[C@@H]2CC3C4=CC(=O)O[C@@H](c5ccoc5)[C@]4(C)CCC3C1(C)C2=O (stereo not given in full)	1.11 (inactive)	0.84	0.94
COc1cc(O)c2c(c1)[C@@H](O)[C@@]13CO[C@@H](O)[C@@]1(O3)C2=O	1.09 (inactive)	1.01	1.1
COC(=O)[C@@H]1OC(=O)C2OC23[C@@]1(C)CCC1[C@@]2(C)CCC(=O)C(C)(C)C2C[C@@H](OC(C)=O)[C@]13C (stereo not given in full)	1.04 (inactive)	1.06	1.11

Structure (SMILES)	red/green cell ratio (normalised)	normalised cell number [1]	normalised cell number [2]
COc1c(N2CC[C@@H](CN)C2)c(F)cc2c(=O)c(C(=O)O)cn(CCCCN3C(=O)c4ccccc4C3=O)c12	1 (inactive)	1.09	1.09
O=c1c2cc(O)c(O)cc2oc2cc(O)c(C3O[C@H](CO)[C@H](O)[C@@H](O)[C@H]3O)c(O)c12 (stereo not given in full)	0.86 (inactive)	0.99	0.85
CCO[C@H]1OC(C(=O)OC)C(OC(=O)CCC(=O)O)[C@H](OC(=O)c2ccccc2)[C@@H]1OC(=O)c1ccccc1 (stereo not given in full)	0.91 (inactive)	1.18	1.07
COc1ccc(-c2oc3ccccc3c(=O)c2OC)cc1	0.92 (inactive)	1.18	1.08
COc1c(F)c(F)cc2c(=S)c(C(=O)O)cn(C3CC3)c12	0.91 (inactive)	1.14	1.04
CC(=O)OC1CCC2(C)C3CC(=O)C4(C)C(CC5OC6(CCC(C)CO6)[C@@H](C)C54)C3CC[C@H]2C1 (stereo not given in full)	0.89 (inactive)	1.05	0.93
Cc1ccc(S[C@H]2OC(CO)C(O)[C@H](O)[C@@H]2N)cc1 (stereo not given in full)	0.98 (inactive)	1	0.97
CC1(C)C2CC(=O)[C@@]3(C)C4=CC(=O)O[C@@H](C(=O)O)[C@]4(C)CCC3[C@@]2(C)[C@@H](O)C[C@H]1O (stereo not given in full)	0.95 (inactive)	1.05	0.99
CC1O[C@@H](Oc2c(-c3ccc(O)c(O)c3)oc3cc(O)cc(O)c3c2=O)[C@H](O)[C@H](O)[C@H]1O (stereo not given in full)	1.01 (inactive)	1.01	1.02
COC1=CC(=O)C[C@@H](C)[C@]12Cc1c(Cl)c(OC)cc(OC)c1C2=O	0.76 (inactive)	1.33	1.01
C[C@@H]1CCC2[C@](C)(CO)[C@@H](O)CC[C@]2(C)[C@@]12CC[C@@](CO)(CCO)O2 (stereo not given in full)	0.93 (inactive)	1.01	0.94
Clc1ccc(Br)cc1OCC1CCCNC1 (stereo not given)	0.91 (inactive)	1.28	1.17
CC(CCC(=O)O)[C@H]1CCC2C3C(C[C@H](O)[C@@]21C)[C@@]1(C)CC[C@@H](O)C[C@H]1C[C@H]3O (stereo not given in full)	0.97 (inactive)	1.01	0.98
CCN(Cc1cccc(S(=O)(=O)O)c1)c1cccc(C(=C2C=CC(=[N+](CC)Cc3cccc(S(=O)(=O)O)c3)C=C2)c2ccc(O)cc2S(=O)(=O)[O-])c1	0.88 (inactive)	1.26	1.11
CC(=O)O[C@@H]1CC2C(C)(C)[C@H](O)C[C@H](O)[C@]2(C)C2CC[C@@]3(C)[C@H](c4ccoc4)OC(=O)[C@H]4O[C@]43[C@@]21C (stereo not given in full)	1.01 (inactive)	1.01	1.03
CO[C@@]1(NC(=O)C2SC(=C(C(N)=O)C(=O)O)S2)C(=O)N2C(C(=O)O)=C(CSc3nnnn3C)CSC21 (stereo not given in full)	0.96 (inactive)	1.21	1.17
C=C(C)n1cc(C(=O)O)c(=O)c2cc(F)c(N3CC[C@@H](CN)C3)c(OC)c21	1.13 (inactive)	1.07	1.21
CC(CC(=O)N1C(=S)SC[C@@H]1c1ccccc1)N1C(=S)SC[C@@H]1c1ccccc1 (stereo not given in full)	0.88 (inactive)	1.18	1.04
COC(=O)C1O[C@H](Sc2ccccc2)[C@@H](OC(=O)c2ccccc2)[C@@H](OC(=O)c2ccccc2)C1O (stereo not given in full)	0.96 (inactive)	1.05	1
OCCN1C[C@H](O)[C@@H](O)C(O)C1CO (stereo not given in full)	1.19 (inactive)	1.01	1.21
